The subject of this assay is Wnt5a (protein binding on small-molecule microarray). Briefly: small molecules binding Wnt5a protein – biophysical, small-molecule microarray, 635/667 nm fluorescence, primary screen (AID 1142).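 Also: fluorescence read at 667 nm with signal to noise per printed feature.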 The settings on record: 635 nm fluorescence, higher = more signal.
In the case of `CC(C)C(O)C1C=CC2C(=O)NC(=O)C2N1Nc1ccccn1` (stereo unspecified), the composite z-score was determined as 0.122.

Compound `C=CCC(OC(C)=O)[C@@H]1[C@@H](N(Cc2cccc3ccccc23)C(=O)c2ccc(-c3ccccc3)cc2)c2cc(OCCCO)ccc2N1C(=O)Cc1ccc2ccccc2c1` (stereo partly specified) registered a composite z-score of -0.0281.

`COc1cc(CO)cc(I)c1O[C@H]1C=C(C(=O)NCCO)C[C@@H]2O[C@H]12` gave a composite z-score of 0.815.

Compound `CC(C)[Si](C#CCCc1ccccc1)(O[C@H](c1ccccc1)c1cn(Cc2ccccc2)nn1)C(C)C` yielded a composite z-score of 0.21.

In turn, `O=C1[C@H]2C=C(I)[C@H](C[C@@H]2c2ccccc2)[C@@]12CO2` gave a composite z-score of -0.303.

`C=C(/C(=C/C[C@@H](OC(C)=O)c1cccc(OCCO)c1)c1cnc2ccccc2c1)C(C)C`: the composite z-score came out at 1.

As to `COCCOC(=O)N1C(=O)[C@@]2(c3cc(C#CCC(C(=O)OC)C(=O)OC)ccc31)[C@H](C(=O)Nc1nc3ccccc3s1)[C@H]1C(=O)O[C@H](c3ccccc3)[C@H](c3ccccc3)N1[C@@H]2c1ccc(OCCO)cc1`, the composite z-score is 0.555.

Turning to `C=CCNC(=O)[C@H]1[C@@H]2C(=O)O[C@@H](c3ccccc3)[C@@H](c3ccccc3)N2[C@@H](c2ccc(OCCO)cc2)[C@]12C(=O)Nc1ccccc12`, the composite z-score is -0.159.

As to `COC(=O)[C@@]1(Cc2ccc(F)cc2)[C@H]2c3cc(C(=O)N(C)C)n(CCc4ccc(O)c(O)c4)c3C[C@H]2CN1C(=O)c1ccccc1`, the composite z-score amounted to 0.643.

In turn, `C=CC[C@@]12N=C(c3ccc(OCCCO)cc3)O[C@@H]1c1ccccc1N(CCC)C2=O` returned a composite z-score of 0.318.

In the case of `O=C(NC1CC1)[C@@H]1c2ccccc2C(=O)N(Cc2ccc(OC(F)(F)F)cc2)[C@H]1c1ccc(CO)cc1`, the composite z-score is 0.227.

In the case of `COC(=O)[C@@]1(Cc2ccc(OC)cc2)[C@H]2c3cc(C(=O)N4CCCC4)n(Cc4ccc(C(F)(F)F)nc4)c3C[C@H]2CN1C(=O)c1ccccc1`, the composite z-score is 0.426.

Take `CCC(CC)C(O)C1C=CC2C(=O)N(c3ccccc3)C(=O)C2N1Nc1ccccc1F` (stereo unspecified): the composite z-score amounted to 0.0501.

The compound `C=C(COC)C(=O)CC[C@@H](OC(C)=O)c1ccccc1OCCO` had a composite z-score of 0.866.

In turn, `[N-]=[N+]=Nc1ccccc1[C@@H]1OC(c2ccc(OCCCO)cc2)=N[C@]1(CCS(=O)(=O)c1ccccc1)C(=O)NCC(O)CO` (stereo partly specified) showed a composite z-score of -0.0534.

`COCCCNC(=O)[C@@]1(Sc2ccc(C)cc2)CC(=O)N(Cc2ccccc2C(F)(F)F)[C@@H]1c1ccc(CO)cc1I` showed a composite z-score of -0.249.

`COc1ccc([Si](C)(C)[C@H]2[C@H](CC(=O)N3Cc4ccccc4C[C@H]3CO)O[C@@]3(C(=O)N(C)c4ccccc43)[C@@H]2C)cc1` showed a composite z-score of 0.26.

The compound `CN1C(=O)C2C(C1=O)C1C=C(c3ccc(CO)cc3)C2C(C2CC2)N1C` (stereo unspecified) yielded a composite z-score of -0.283.

Compound `COCCCNC(=O)[C@@]1(CCS(=O)(=O)c2ccccc2)COC(c2ccc(OCCCO)cc2)=N1` had a composite z-score of 0.612.

In turn, `COC(=O)[C@@]1(Cc2ccc(F)cc2)[C@H]2c3cc(C(=O)N4CCCC4)n(Cc4cc(F)cc5c4OCOC5)c3C[C@H]2CN1C(=O)c1ccccc1` registered a composite z-score of 0.547.

`O=C1C[C@@](C(=O)NCc2ccccc2)(c2ccc([N+](=O)[O-])cc2)[C@@H](c2ccc(CO)cc2)N1C1CCCCC1` registered a composite z-score of 0.203.

Compound `CCCCC(O)C1C=CC2C(=O)N(c3ccccc3)C(=O)C2N1Nc1ccc([N+](=O)[O-])cc1` (stereo unspecified) yielded a composite z-score of 0.044.

For the compound `CC1CC/C=C\[C@H]2OC34C=CCN(C(C)(C)C)C(=O)[C@H]3N(CCCO)C(=O)[C@@H]4C2C(=O)O1` (stereo partly specified), the composite z-score is -0.0437.

For the compound `CCCCCC1=C2CNC(Cc3ccccc3)(C(=O)OC)C=C2C(C)C1=O` (stereo unspecified), the composite z-score was -0.176.

In turn, `CCOC(=O)C1=C[C@@H](C(C)(C)C)N(S(=O)(=O)c2ccc(C)cc2)[C@H]1c1ccc(C#N)cc1` gave a composite z-score of 0.327.

Take `COc1ccc([Si](C)(C)[C@@H]2[C@@H](CC(=O)N(CCO)Cc3ccccc3)O[C@]3(C(=O)N(Cc4ccc(I)cc4)c4ccccc43)[C@H]2C)cc1`: the composite z-score is 0.29.

Turning to `C=CCNC(=O)[C@H]1[C@@H]2C(=O)O[C@@H](c3ccccc3)[C@@H](c3ccccc3)N2[C@@H](c2ccccc2OCCO)[C@]12C(=O)N(C(=O)OCCOC)c1ccc(C#Cc3ccc(OC)cc3)cc12`, the composite z-score is 0.571.

Consider `CCOC(=O)C[C@H]1[C@H](OC(=O)c2cc3ccccc3oc2=O)[C@@H](NC(=O)CC(C)C)c2cc(OCCCO)ccc2N1C(=O)Cc1ccc(OC)cc1`, for which the composite z-score worked out at 0.221.

Consider `O=C(NC1CC1)[C@@H]1c2ccccc2C(=O)N(CC23CC4CC(CC(C4)C2)C3)[C@H]1c1ccc(CO)cc1`, for which the composite z-score came to 0.659.

`C=CCN1C(=O)[C@@]2(O[C@@H](CCn3cc([C@H](O)c4ccccc4)nn3)[C@H]([Si](C)(C)c3ccc(OC)cc3)[C@H]2C)c2cc(N3C(=O)c4cccc5cccc3c45)ccc21`: the composite z-score was -0.654.

Take `CCOC(=O)C[C@H]1[C@H](OC(=O)c2ccccc2-c2ccccc2)[C@@H](NC(=O)c2ccc3ccccc3c2)c2cc(OCCCO)ccc2N1C(=O)Cc1ccc(OC)cc1`: the composite z-score was determined as 0.23.

`COC(=O)[C@@]1(Cc2ccc(OC)cc2)[C@H]2c3cc(C(=O)N4CCCC4)n(Cc4ccc(Cl)c(C(F)(F)F)c4)c3C[C@H]2CN1C(=O)c1ccccc1` yielded a composite z-score of 0.344.

On to `CCCC[C@H]1C[C@@H]1[C@@H]1N(C(C)=O)[C@H](c2cccc(OC)c2)CC12CC2`, for which the composite z-score was -0.0718.

In turn, `COc1ccc(CCNC(=O)[C@@H]2c3ccccc3C(=O)N(Cc3ccccc3OC)[C@H]2c2ccc(CO)cc2)cc1` showed a composite z-score of 0.321.

`O=C1C=C(c2ccccc2)C(=O)C2=C1CC([C@H]1Oc3ccccc3S(=O)(=O)N3CCC[C@@H]13)=CC2` yielded a composite z-score of -0.0842.

Take `COCCOC(=O)N1C(=O)[C@@]2(c3cc(C#Cc4ccc(OC)cc4)ccc31)[C@H](c1ccc(OCCO)cc1)N1[C@H](c3ccccc3)[C@H](c3ccccc3)OC(=O)[C@H]1[C@@H]2C(=O)NC[C@H](O)c1ccccc1`: the composite z-score was determined as 0.316.
